An excerpt weighted towards active compounds, which were near 8.7% of everything screened.
AMA1 RON2 block = qHTS for Inhibitors of AMA1-RON; Towards Development of Antimalarial Drug Lead: Primary Screen | Plasmodium falciparum AMA1 (3D7) - RON2 peptide interaction | Potency, µM (titrated, usually from 58.2 µM), inactives show top-dose activity change, negative = inhibition, most hits filed as inhibitors | AlphaScreen AMA1-biotinylated RON2 peptide binding | 360,000 compounds, 0.2% hits;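 note: 0% = vehicle wells and -100% = peptide control; nearly all actives have a fitted effect of over 45% in size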
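AMA1 (3D7) with his tag at 25 nM final met compounds first, then biotinylated RON2 peptide at 25 nM; detection used donor plus acceptor beads, 10 µg/mL apiece, read by AlphaScreen after 30 min at room temperature.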
Pf growth 48h = Primary qHTS for delayed death inhibitors of the malarial parasite plastid, 48 hour incubation; 310,000 compounds, 5.9% hits; P. falciparum luciferase growth in erythrocytes, 48 h; AID 504832, 2011; Potency, µM (series often up to 28.7 µM), without a hit: top-dose activity change, negative = inhibition, usual class: inhibitors
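Here the parasites carry a stable luciferase gene and grow inside erythrocytes in Albumax-based RPMI medium with compound for one erythrocytic cycle. Activity is scored as loss of luminescent signal.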
VACV Venus inh = qHTS for Stage-Specific Inhibitors of Vaccinia Orthopoxvirus: Venus Reporter Primary qHTS. Potency, µM (series often up to 36.5 µM), without a hit: top-dose activity change, negative = inhibition, actives largely listed as inhibitors. 330,000 compounds, 0.46% hits. Vaccinia virus Venus reporter expression, fluorescence; calls by dose curve; tested in A549 cells; note: nearly all actives have a fitted effect of over 30% in size
VACV mCherry inh = qHTS for Stage-Specific Inhibitors of Vaccinia Orthopoxvirus: mCherry Reporter Primary qHTS | Potency, µM (titrated, usually from 36.5 µM), without a hit: top-dose activity change, negative = inhibition, usual class: inhibitors | Vaccinia virus mCherry reporter infection, fluorescence | 310,000 compounds, 0.63% hits; calls by dose curve; tested in A549 cells; note: nearly all actives have a fitted effect of over 35% in size
Pf growth 96h = Primary qHTS for delayed death inhibitors of the malarial parasite plastid, 96 hour incubation | P. falciparum luciferase reporter growth, 96 h | AID 504834, 2011 | Potency, µM (highest dose often 28.7 µM), for the others: top-dose activity change, negative = inhibition, hits mostly inhibitors | 320,000 compounds, 6.9% hits
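Compounds incubated with erythrocytes infected by luciferase-expressing P. falciparum (2% hematocrit, 0.05% parasitemia final) for 96 hours, 37 C in 5% CO2. Growth inhibition scored as decreased luciferase luminescence.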
* marks the source's active call; other numbers are inactive results; i = inactive; ? = inconclusive; . = not tested or not shown; [ ] = remark or other dose. Unless noted, calls come from the whole dose curve; as a rule, active = well fitted curve in the direction sought with a large enough effect; inconclusive = small, poorly fitted or top-dose-only effect, or another doubt; inactive = no such curve, though single readings can be large; an effect the other way counts as inactive or inconclusive. Unless noted, % is set by controls: 0 for no effect and ±100 for the full control effect; potency is the fitted concentration of half-maximal effect.

SMILES	AMA1 RON2 block	Pf growth 48h	VACV Venus inh	VACV mCherry inh	Pf growth 96h
C=C[C@H](CC(C)C)N(Cc1ccccc1)S(=O)(=O)N(Cc1ccccc1)[C@H](C=C)CC(C)C	.	.	-6%	-13%	.
Oc1ccc(CN2CCN(Cc3ccccc3)CC2)c2cccnc12	-89%	7%	.	.	.
CC1=C(C(=O)OCCNC(=O)c2ccccc2O)C(c2ccccc2[N+](=O)[O-])C(C(=O)OCC2CCCO2)=C(C)N1 (stereo not given)	?	?	?	i	5.2µM*
CCC(=O)Nc1ccc(-c2nnc(SCc3ccccc3)n2C)cc1	.	.	-26%	-15%	.
N#CC1(NC(=O)COC(=O)c2cc(O)c3ccccc3c2O)CCCCC1	-7%	?	18%	-3%	12µM*
CCc1ccc2[nH]c(=O)c(CN(Cc3ccc(OC)cc3)Cc3nnnn3CCOC)cc2c1	4%	1.9µM*	-5%	.	?
O=C(NCc1ccccc1)C1CCCN(S(=O)(=O)c2ccc(Br)cc2)C1 (stereo not given)	-5%	-30%	-24%	-8%	0.29µM*
CC(=O)c1cccc(Nc2ccc3cc(S(=O)(=O)N4CCCC4)ccc3n2)c1	.	.	-6%	-11%	.
CCN(CC)CCN1C(=O)c2ccccc2NC1c1ccc(Br)cc1 (stereo not given)	-11%	1µM*	-13%	-13%	13µM*
COc1ccc(-c2csc(NC(=O)CCNC(=O)c3ccco3)n2)cc1OC	-5%	12µM*	.	.	?
O=C(CCl)Nc1c[nH]c(=O)[nH]c1=O	1%	1.7µM*	7.9µM*	7.1µM*	8%
NC(=O)CCCCC1CCSS1 (stereo not given)	.	?	.	.	11µM*
Cc1noc(/C=C/c2ccco2)c1S(=O)(=O)N1CCC(C(=O)Nc2ccc(F)c(Cl)c2)CC1	.	.	-9%	-10%	.
Cc1cccc(NC(=S)/N=C(\N)Nc2nc(C)c3cc(C)ccc3n2)c1	37%	?	-17%	?	?
COc1ccc(-c2cc(C(F)(F)F)nc(NC3CCCC3)n2)cc1OC	9%	15µM*	.	.	13%
Cc1ccc(-n2nnnc2SCC(=O)NCC2(N3CCOCC3)CCCCC2)cc1	4%	?	-18%	i	?
Cc1nc(Nc2nc(CSc3ccc(Cl)cc3)cc(=O)[nH]2)nc2ccccc12	-1%	0%	-4%	-13%	?
O=C(Nc1ccc(S(=O)(=O)N2CCCCCC2)cc1)c1cc(=O)c2ccccc2o1	.	.	-25%	-18%	.
COc1ccc(-c2nc(CS(=O)CC(=O)NC3CCCC(C)C3C)c(C)o2)cc1OC (stereo not given)	-5%	-14%	.	.	12µM*
Clc1cccc(C2Nc3cccc4cccc(c34)N2)c1	-7%	7.4µM*	8%	?	63%
COc1cc(OC)c(NC(=O)N2CCCn3nc(C)cc32)cc1Cl	.	.	-6%	-10%	.
COc1cccc(CN2CCC(C(=O)Nc3ccc(Oc4cccnc4)cc3)CC2)c1	-19%	?	-9%	-7%	56%
C/C(=N\NC(=S)NCC(C)(C)C)c1cc(F)cc(F)c1O	18%	0.29µM*	-14%	i	?
COc1ccc(NC(=O)c2cc3c(Cl)nc4ccccc4c3s2)cc1OC	-5%	2.1µM*	-1%	-10%	-2%
COc1ccc(-c2nc3ccc(NC(C)=O)cc3c(=O)n2Cc2ccccc2)cc1COc1ccc(NC(C)=O)cc1	.	.	-7%	i	.
SMILES	AMA1 RON2 block	Pf growth 48h	VACV Venus inh	VACV mCherry inh	Pf growth 96h
O=S(=O)(c1ccc(-c2ccon2)s1)N1CCN(c2ccncc2)CC1	-13%	1.3µM*	0%[7.34 µM]	-24%[7.34 µM]	5%
CC1(C)CC(=O)C2=C(C1)N(c1ccc(F)cc1)C(=O)CC2c1ccsc1 (stereo not given)	0%	.	-2%	i	3.3µM*
C=CCOC(=O)C1=C(C)NC(SCC(=O)N(CC)CC)=C(C#N)C1c1ccccc1 (stereo not given)	-5%	?	0%	-16%	73%
COc1ccc(NC(=O)CCC(=O)N(Cc2ccc(OC)c(OC)c2)c2nccs2)c(OC)c1	-27%	7%	-14%	-20%	2.9µM*
CCc1ccc(NC(=O)CSc2nc3nccnc3c(=O)n2CCc2c[nH]c3ccccc23)cc1	.	.	-19%	-19%	.
CCN(CC)c1ccc(S(=O)(=O)N2CCOCC2)cc1NC(=O)CN1C(=O)NC2(CCC(C)CC2)C1=O (stereo not given)	-3%	?	-6%	i	13µM*
COc1ccc(-c2noc(N3CCCC(C(=O)Nc4ccc(F)cc4F)C3)n2)cc1 (stereo not given)	-4%	21%	-23%	-8%	9.3µM*
COc1ccc(CCNC(=O)c2cc(S(=O)(=O)N3CCCCC3)ccc2Cl)cc1	-3%	3%	-18%	-10%	?
O=C(CNC(=O)C(c1ccccc1)c1ccccc1)OCC(=O)c1cccc2ccccc12	.	.	-17%	-10%	.
Cn1c(=O)c2c(nc(CN3CCc4ccccc4C3)n2Cc2ccccc2F)n(C)c1=O	-6%	4.7µM*	5%	9%	?
O=C(O)c1cccc(NC(=O)c2cc(NC(=O)c3ccccc3)cc(NC(=O)c3ccccc3)c2)c1	-5%	40%	-5%	-28%	8.3µM*
CN(C1CCCCC1)S(=O)(=O)c1ccc2c(c1)c(=O)c(C(=O)NCCCN1CCCC1)cn2C	-4%	.	-12%	-16%	13µM*
CC(C)(C)c1ccc(OCc2cc(=O)n3c4c(sc3n2)CCCC4)cc1	.	.	0%	7%	.
O=C(c1ccco1)N1CCCC(N2CCN(c3cccc(C(F)(F)F)c3)CC2)C1 (stereo not given)	0%	10µM*	-26%	-13%	15%
COc1ccc(/C=C2/N=C(SCC(=O)Nc3cc(C)on3)N(c3ccccc3)C2=O)cc1	12%	30%	-10%	-7%	29%
O=C(c1ccc2ccccc2c1)N1CCN(c2ccc([N+](=O)[O-])c(N3CCOCC3)c2)CC1	13%	7.4µM*	-3%	-11%	8.3µM*
CC12CCC(C(=O)N3CCCCC3)(CC1=O)C2(C)C (stereo not given)	-4%	25%	-10%	i	-12%
COc1ccccc1Oc1ccc(S(=O)(=O)NCc2ccccn2)cc1	28%	2%	.	.	10µM*
ClC(Cl)(Cl)c1nc2ccccc2n2nncc12	20%	0.33µM*	?	?	?
O=C1CN(C(=O)CSc2nc3ccccc3c(=O)n2CC2CCCO2)c2ccccc2N1 (stereo not given)	1%	-21%	.	.	?
CC(Sc1nc2ccccc2c(=O)n1C)C(=O)Nc1ccc2c(c1)OCCO2 (stereo not given)	-2%	0.15µM*	.	.	0.17µM*
NC(=O)C1CN(C(=O)c2cccc(S(=O)(=O)N3CCc4ccccc43)c2)c2ccccc2O1 (stereo not given)	12%	8.3µM*	.	.	?
